Compound activity: PubChem, Broad Institute
Tg IFNy HTS: T. gondii growth inhibition under IFN-gamma; activity change, negative = inhibition, % (test concentration not listed); AID 1259416; Toxoplasma gondii growth in IFN-gamma-treated host cells; hits give low values; hit rate 3.8% among 69,000; in the data active = activity change below about -70%, passing the limit was not always enough;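 also: host cells are HeLa cells infected with Toxoplasma gondii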
* = called active by the depositor; i = inactive. Only a selection was taken, and hits are over-represented in it overall.

SMILES | Tg IFNy HTS
C[C@H]1CN([C@@H](C)CO)C(=O)c2ccccc2-c2ccccc2CO[C@H]1CN(C)Cc1cccnc1 | 76
COc1cncc(C(=O)Nc2ccc(Cl)cc2)c1 | 30
Cc1cc(C)nc(N2CCCN(C(=O)N3CCOCC3)CC2)n1 | 3
Cc1ccc(F)c(NC(=O)c2c(O)c3cccnc3n(-c3ccc(F)cc3)c2=O)c1 | 58
Cc1ccccc1-c1noc(CNCCS(=O)(=O)N(C)C)n1 | 6
CCOc1ccc(NC2OC(C)C(O)C(O)C2O)c([N+](=O)[O-])c1 (centres undefined) | 14
Cc1ccc(NC(=O)C2CCCCC2C(=O)O)cc1Cl (centres undefined) | -4
C[C@@H]1CCCCO[C@@H](CN(C)Cc2ccncc2)[C@@H](C)CN([C@H](C)CO)C(=O)c2cc(NS(=O)(=O)c3ccc(Cl)cc3)ccc2O1 | 132
COCC1(C(=O)N2CCN3C(=O)CN(C)C(=O)C3C2)CCC1 (centres undefined) | -3
Cc1ccc(NC(=O)CCNS(=O)(=O)c2ccccc2)c(C(=O)c2ccccc2)c1 | -1
Cc1ccc(NC(=O)C(=O)NCCc2csc(-c3ccc(C(F)(F)F)cc3)n2)cc1Cl | 307
Cc1cc(=O)oc2c(O)c(O)ccc12 | 7
CO[C@H]1CN(C)C(=O)c2cc(NC(=O)C3CC3)ccc2OC[C@H](C)N(Cc2cc(F)ccc2F)C[C@@H]1C | -72*
CNCCCCc1cnc(C)c2[nH]c3ccccc3c12 | -95*
Cc1c(C(=O)N2CCC(C)CC2)oc2ccc3c(c12)C(=O)CC1(CCCCCC1)O3 | -110*
Cc1nc2c(c(=O)[nH]1)CCN(C(=O)c1cc(-n3cccn3)ccc1Cl)C2 | 51
FC(F)(F)c1ccnc(SCn2c(=S)sc3ccccc32)n1 | -62
COc1ccccc1-c1ccc2c(c1)O[C@H](CN(C)CC1CCOCC1)[C@@H](C)CN([C@H](C)CO)S2(=O)=O | -52
CCOC(=O)c1nc(Nc2ccc(F)c(Cl)c2)c2ccccc2n1 | -51
COc1ccc(-c2cc(N)nc3[nH]ccc23)cn1 | -34
COc1ccc(CN2C(=O)CCC23CCN(C(=O)NC2CC2)CC3)cc1 | -20
CC(C)Cc1ncc2c(n1)CN(C(=O)C1=CCCC1)C2 | -17
CCOc1ccc(CNC(=O)Cn2ncc3c(N4CCCC4)ncnc32)cc1OCC | -4
CN(C)c1cc(Nc2ccccc2)c2c(=O)n(C)c(=O)n(C)c2n1 | -84*
Cc1cc(C)cc(C(=O)Nc2ccc(-c3nc(Cn4cccn4)c(C)o3)cc2)c1 | 14
SMILES | Tg IFNy HTS
C/C(=N\NC(=S)N1CCC1)c1ccccn1 | -80*
CC(NC(=O)c1ccnn1C)c1ccc(F)cc1 (centres undefined) | -1
CCCNC[C@H]1[C@@H](c2ccc(C3=CCCCC3)cc2)[C@@H](CO)N1C(=O)C1CCC1 | -48
CCOc1ncccc1-c1cc(CC)nc(N(C)C)n1 | 6
O=c1[nH]c2ccc(NCC#Cc3ccccc3)cc2[nH]1 | -83*
C[C@H](CO)N1C[C@H](C)[C@@H](CN(C)C(=O)Nc2cccc(C(F)(F)F)c2)OCc2ccccc2-c2ccccc2C1=O | -36
O=C(Cn1c(=O)cc(C(=O)N2CCCCC2)c2ccccc21)Nc1ccc(F)cc1 | 6
CCOC(=O)N1CCC2(CC1)OC(=O)C(C)=C2C(=O)Nc1ccc(F)cc1F | 69
O=C(c1cccc2ccnn12)N1CCCC1Cn1cccn1 (centres undefined) | 1
COc1cccc(CC(=O)Nc2ccc(-c3nc(Cn4nc(C)cc4C)c(C)o3)cc2)c1 | -85*
Cc1oc(C2CCN(S(=O)(=O)c3ccc(F)c(F)c3)CC2)nc1C(=O)N1CCCC1 | 19
COC(=O)c1c(NCc2ccc(F)cc2F)c2cccc(Cl)c2[nH]c1=O | -76*
Cc1ccc(C2c3[nH]c4ccccc4c3CCN2C(=O)c2ccc3c(c2)OCO3)cc1 (centres undefined) | -62
CC1(C)Cc2ccccc2-c2nnc(SCC(N)=O)n21 | -7
CO[C@@H]1CN(C)C(=O)c2cc(NC(=O)C3CCCCC3)ccc2OC[C@H](C)N(Cc2cccnc2)C[C@H]1C | 27
COC(=O)c1c(NCc2ccc(SC)cc2)c2cccc(Cl)c2[nH]c1=O | -79*
CCCN(CCC)CCCNC(=O)C1=C(C)C(=O)OC12CCN(C(C)=O)CC2 | 66
